Key:
[1] = target: PEG-3 (UniProt Q6IN02); assay: inhibition of PEG-3 promoter-driven reporter – cell-based, HeLa, luciferase, CREF/GAPDH counter-screen panel, dose response (AID 624167); settings: CREF/GAPDH counter-screens; HeLa PEG-Prom luciferase reporter, overnight, run 1, dose range 1, at 100 µM (top of the series) unless noted
[2] = target: PEG-3 (UniProt Q6IN02); assay: as above; settings: CREF/GAPDH counter-screens; HeLa PEG-Prom luciferase reporter, overnight, run 2, dose range 1, at 100 µM (top of the series) unless noted
[3] = system: Rat fibroblasts (CREF); assay: as above; settings: CREF/GAPDH counter-screens; run 1, dose range 1, at 100 µM (top of the series)
[4] = system: Rat fibroblasts (CREF); assay: as above; settings: CREF/GAPDH counter-screens; run 2, dose range 1, at 100 µM (top of the series)
[5] = target: Tumor necrosis factor receptor superfamily member 10B (Homo sapiens) (UniProt O14763); assay: viability loss of caspase-8 NB7 cells with TRAIL – with/without TRAIL, luminescence panel, confirmation (AID 651596); settings: NB7 neuroblastoma + caspase-8, TRAIL sensitization, NB7 Caspase-8, with TRAIL, mean of runs, at 10 µM, stronger effect = higher value
Tumor necrosis factor receptor superfamily member 10B (Homo sapiens), sequence (O14763 whole entry, looked up): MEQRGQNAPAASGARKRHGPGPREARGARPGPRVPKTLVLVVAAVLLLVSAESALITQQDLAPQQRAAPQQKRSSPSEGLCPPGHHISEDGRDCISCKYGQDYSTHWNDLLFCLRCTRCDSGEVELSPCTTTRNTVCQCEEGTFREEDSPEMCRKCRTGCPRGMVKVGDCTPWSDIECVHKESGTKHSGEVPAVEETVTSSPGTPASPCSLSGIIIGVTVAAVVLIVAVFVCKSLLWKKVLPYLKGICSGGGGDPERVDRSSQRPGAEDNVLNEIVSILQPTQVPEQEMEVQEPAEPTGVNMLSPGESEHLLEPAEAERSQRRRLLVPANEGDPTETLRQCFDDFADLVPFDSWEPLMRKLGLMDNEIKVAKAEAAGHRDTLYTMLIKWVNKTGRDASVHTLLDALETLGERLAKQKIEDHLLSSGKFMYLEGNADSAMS

[6] = as above; settings: NB7 neuroblastoma + caspase-8, without TRAIL, NB7 Caspase-8, without TRAIL, mean of runs, at 10 µM

PEG-3, sequence (Q6IN02 whole entry, looked up): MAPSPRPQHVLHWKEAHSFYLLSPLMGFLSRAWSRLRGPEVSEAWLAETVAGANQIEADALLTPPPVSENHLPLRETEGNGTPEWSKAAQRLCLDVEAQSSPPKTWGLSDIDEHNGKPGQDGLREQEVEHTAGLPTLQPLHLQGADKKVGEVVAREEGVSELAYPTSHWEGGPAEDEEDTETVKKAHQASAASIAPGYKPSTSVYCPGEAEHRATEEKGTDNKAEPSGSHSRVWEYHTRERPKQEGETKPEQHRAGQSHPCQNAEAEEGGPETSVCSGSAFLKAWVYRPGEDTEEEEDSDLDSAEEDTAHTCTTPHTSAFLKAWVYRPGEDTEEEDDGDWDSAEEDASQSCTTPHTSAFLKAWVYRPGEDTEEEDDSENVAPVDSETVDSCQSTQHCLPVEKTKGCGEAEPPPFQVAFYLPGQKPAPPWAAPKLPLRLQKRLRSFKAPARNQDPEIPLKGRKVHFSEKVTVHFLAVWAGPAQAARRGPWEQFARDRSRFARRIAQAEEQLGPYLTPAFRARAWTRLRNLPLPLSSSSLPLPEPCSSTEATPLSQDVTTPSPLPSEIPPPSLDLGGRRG

SMILES | inhibition [1] | inhibition [2] | inhibition [3] | inhibition [4] | activity [5] | activity [6]
Cc1csc(NC(=O)c2ccc(N3CCCC3=O)cc2)n1 | 88.6% | 78.1% | 88.8% | 90.4% | 77.3% | 73.5%
CC(=O)n1cc(N(C(=O)CCl)c2ccc(C)cc2)c2ccccc21 | 102% | 99% | 99.7% | 95.3% | 99.6% | 99.7%
Cc1ccc2nc(NC(=O)c3ccccn3)sc2c1 | 99.4% | 98.6% | 94.5% | 95.5% | 94% | 93.7%
CCOC(=O)Cc1csc(NC(=S)NC(=O)c2ccc(Cl)cc2)n1 | 77.7% | 73.4% | 88% | 86.8% | 65.1% | 63.8%
CS(=O)(=O)Nc1cccc(NC(=O)C2Cc3c(-c4ccccc4)ccnc3O2)c1 (stereo unspecified) | 58.9% | 75.2% | 35.5% | 40% | 57% | 69.3%
Cc1csc(NC(=O)c2cn3ccccc3n2)n1 | 99% | 99.7% | 99.8% | 99.8% | 89.6% | 89.8%
COc1ccc(/C=N/Nc2nncc3ccccc23)cc1 | 92.6% | 95.4% | 97.8% | 98.9% | 97.3% | 97%
NC(C(=O)O)C1ON=C(Cl)C1O (stereo unspecified) | 41.4% | 43.8% | -3.88% | 9.67% | 82.5% | 88.3%
O=C(N/N=C/c1cccs1)c1n[nH]c2c1CCCC2 | 99.5% | 94.8% | 96.4% | 96.8% | 81% | 84.2%
Cc1ccc(C(=O)Nc2ncc([N+](=O)[O-])s2)cc1 | 91.3% | 96.1% | 85.9% | 88.8% | 68% | 62.8%
CN(C)CCCN(C(=O)c1ccc(S(=O)(=O)N2CCc3ccccc3C2)cc1)c1nc2ccc(F)cc2s1 | 102% | 98.9% | 99% | 98.9% | 48.5% | 17.1%

From PubChem BioAssay
